We go through 15 compounds from PubChem BioAssay.

Calls of active or inactive are those of the source.

The nature of test [1]: compound effects on lung adenocarcinoma cell viability – A549, calcein-AM fluorescence, 48 h, basal, profiling panel (AID 1162). As to conditions: higher = more signal.
Test [2] is described as follows: compound effects on differentiated 3T3-L1 adipocyte viability – cell-based, 3T3-L1 adipocytes, calcein-AM fluorescence, 48 h, basal, profiling panel (AID 1163). To be noted: 3T3-L1 adipocytes viability, higher = more signal.
Test [3] can be described thus: compound effects on hepatocellular carcinoma cell viability – HepG2, calcein-AM fluorescence, 48 h, basal, profiling panel (AID 1164). As to conditions: higher = more signal.
Test [4] can be described thus: compound effects on multiple myeloma cell viability – MM1S, calcein-AM fluorescence, 48 h, basal, profiling panel (AID 1165).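 Also: viability of MM1S multiple myeloma cells under basal unstimulated conditions.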 To be noted: higher = more signal.
Test [5] can be described thus: calcein-AM signal in unstimulated myeloma cells – cell-based, calcein-AM fluorescence, 48 h, PK04 Diversity Set, profiling panel (AID 1166).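 Also: cells grown under basal conditions without added stimulus.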 As to conditions: RPMI8226 myeloma viability, higher = more signal.
Test [6] can be described thus: JC-1 mitochondrial signal, unstimulated HepG2 cells – cell-based, JC-1 fluorescence, 24 h, 100 nL compound, profiling panel (AID 1167). To be noted: HepG2 mitochondrial potential, higher = more signal.
The nature of test [7]: JC-1 mitochondrial signal, unstimulated adipocytes – cell-based, JC-1 fluorescence, 3T3-L1 adipocytes, 24 h, 100 nL compound, profiling panel (AID 1168). To be noted: JC-1 mitochondrial fluorescence, higher = more signal, called active from +8 up or from −8 down.
A short description of test [8]: JC-1 mitochondrial signal, unstimulated myeloma cells – cell-based, JC-1 fluorescence, RPMI8226, 24 h, 100 nL compound, profiling panel (AID 1169). As to conditions: JC-1 mitochondrial potential fluorescence, higher = more signal.
The nature of test [9]: JC-1 mitochondrial signal, unstimulated MM1S myeloma – cell-based, JC-1 fluorescence, 24 h, 100 nL compound, profiling panel (AID 1170). To be noted: MM1S mitochondrial potential, higher = more signal.
Test [10] in a line: resazurin metabolic signal in A549 cells – cell-based, resazurin fluorescence, 24 h, PK04 Diversity Set, profiling panel (AID 1171). As to conditions: A549 viability, higher = more signal, called active from +8 up or from −8 down.
Also: test concentration not given here.

On to `CCOC(=O)C1=CC[C@H]2C(=O)N(CC)C(=O)[C@@H]12`, for which the z-score in test [1] was -0.148; in test [2], 0.0888; in test [3], -0.622; in test [4] it was -0.0999; in test [5] it was 0.0317; in [6], -0.342. The z-score in test [7] was -0.362 (inactive); in test [8], 0.0877; in [9] it was -0.517; in test [10] it was 1.17 (inactive).

With `CC(C)(C)OC(=O)CC[C@]1(C(=O)NCc2ccccc2)N=C(c2ccc(OCCCO)cc2)O[C@H]1c1ccccc1`, the z-score in [1] is -1.02; in [2], 0.587; in test [3], -0.329; in test [4], -1.99; in [5] it was -1.14; in test [6], 0.956. In addition, the z-score is -1.1 (inactive) in test [7], -0.762 in test [8], -0.531 in [9] and 0.198 (inactive) in [10].

`C#C[C@@H](CC)O[Si](C#Cc1ccc(Oc2ccccc2)cc1)(C(C)C)C(C)C`: the z-score is -2.96 in test [1]; -1.01 in [2]; -2.63 in [3]; -2.97 in test [4]; -4.2 in test [5]; -2.29 in [6]. Besides, the z-score was -0.068 (inactive) in test [7], -0.291 in [8], -1.11 in test [9] and -0.936 (inactive) in test [10].

In the case of `CC(C)=CCCC(C)=CCON=C1C[C@@H](O)[C@@H](O)[C@@H]2[C@@H]3C(=O)N(C[C@@H]4CCCO4)C(=O)[C@@H]3CC[C@@H]12`, the z-score was 0.113 in test [1]; -0.833 in test [2]; -0.315 in test [3]; 0.182 in [4]; -0.0114 in test [5]; -1.31 in [6]. In addition, the z-score in test [7] is 0.729 (inactive); in test [8], -0.495; in [9] it was -0.761; in test [10] it was 0.0805 (inactive).

`C#CCCCON=C1C[C@@H](O)[C@@H](O)[C@@H]2[C@@H]3C(=O)N(c4cccc(Oc5ccccc5)c4)C(=O)[C@@H]3CC[C@@H]12`: the z-score was -0.559 in [1]; 0.43 in test [2]; -1.57 in [3]; -0.399 in test [4]; -0.2 in [5]; 0.106 in [6]. In addition, the z-score is 0.126 (inactive) in [7], -0.56 in test [8], 0.835 in test [9] and -0.248 (inactive) in [10].

Consider `CCOC(=O)[C@H](CC(C)C)NC(=O)CCC1CC(OC(=O)NCc2cccc3ccccc23)CC2(CCCC(COC(=O)NCCc3ccccc3OC)O2)O1` (stereo not given in full), for which the z-score in test [1] is -0.571; in test [2], -0.187; in test [3] it was -0.766; in [4], 0.0779; in test [5] it was -0.407; in test [6], 0.602. Also, the z-score was -0.0276 (inactive) in [7], -0.0975 in test [8], -0.157 in [9] and 0.45 (inactive) in test [10].

Regarding `CO[C@@H]1COC(=O)CC=C[C@@H](C)[C@@H]2C=C[C@H](O)[C@@H](COC(=O)[C@H](C)NC(=O)CC=C[C@H]1C)O2`, the z-score in [1] is 0.495; in [2], 0.29; in [3], -0.857; in [4] it was 0.23; in test [5], 0.706; in [6], -0.086. The z-score is -1.62 (inactive) in test [7], 0.583 in test [8], -0.385 in test [9] and 0.612 (inactive) in test [10].

`CC(C)=NOCc1cccc(-c2cc(-c3ccccc3)no2)c1`: the z-score in test [1] is -0.398; in test [2], 0.0768; in [3], 0.0628; in test [4], -1.06; in [5], -0.375; in test [6], -0.499. Also, the z-score is -0.302 (inactive) in test [7], -0.112 in test [8], 0.354 in test [9] and -0.798 (inactive) in test [10].

As for `CN1C(=O)C2C=CC(C(O)C(c3ccccc3)c3ccccc3)N(NC(=O)OC(C)(C)C)C2C1=O` (stereo not given), the z-score in test [1] is -1.23; in test [2], -0.4; in test [3], -0.698; in test [4], -2.47; in [5], -1.61; in test [6] it was -1.46. The z-score in test [7] is -0.378 (inactive); in [8] it was -0.654; in test [9], 0.455; in test [10], 0.383 (inactive).

For `CCOc1ccc(N2C(=O)/C(=C/C=C/c3ccccc3OC)S(=O)(=O)C2c2cccc([N+](=O)[O-])c2)cc1` (stereo not given), the z-score is 1.18 in test [1]; 1.39 in test [2]; 0.136 in [3]; -2.72 in test [4]; -0.879 in test [5]; -0.855 in test [6]. The z-score in test [7] is -0.125 (inactive); in test [8], -0.732; in [9], -0.0787; in test [10] it was 0.0969 (inactive).

Regarding `C=C(/C(=C/C[C@H](OC(=O)c1ccncc1)c1ccc(OCCO)cc1)c1cnc2ccccc2c1)C(C)C`, the z-score in [1] is 1.31; in test [2] it was -0.122; in test [3], 0.0253; in test [4], -2.75; in test [5], -0.294; in test [6], 0.92. The z-score in [7] is -0.69 (inactive); in test [8] it was -0.815; in test [9], -0.0967; in test [10], 0.58 (inactive).

Consider `CCCCCN1CC=CC23O[C@@H]4C=CCOC(=O)[C@@H]4[C@H]2C(=O)N(CCCCCCO)[C@@H]3C1=O` (stereo not given in full), for which the z-score is -0.262 in test [1]; -0.0159 in test [2]; 0.63 in [3]; 1.04 in test [4]; -0.534 in test [5]; -0.429 in [6]. Besides, the z-score in test [7] was -0.574 (inactive); in test [8], -0.343; in test [9], -0.414; in test [10] it was 0.444 (inactive).

As for `CO[C@H]([C@@H](C)[C@H](OC)c1ccccc1)[C@H](C)[C@@H](OC)[C@H](C)C(C)=O`, the z-score was 1.29 in test [1]; -0.305 in [2]; 0.278 in test [3]; 0.48 in test [4]; -0.345 in [5]; 0.0892 in test [6]. Also, the z-score in [7] is 1.16 (inactive); in test [8], -0.141; in [9], 0.692; in [10], -0.0733 (inactive).

Consider `CO[C@H]1O[C@H](CO)[C@@H](OC(=O)Nc2ccc3c(c2)OCO3)[C@H](OC(=O)Nc2ccccc2-c2ccccc2)[C@@H]1OC(=O)Nc1ccccc1-c1ccccc1`, for which the z-score in test [1] is -0.89; in [2], -0.0426; in test [3] it was -0.251; in test [4] it was -0.624; in test [5] it was -0.775; in [6], -0.121. The z-score in [7] was 1.34 (inactive); in test [8] it was -1.11; in [9], 0.481; in test [10], -1 (inactive).

`COCCOC(=O)N1C(=O)[C@@]2(c3ccccc31)[C@H](C(N)=O)[C@H]1C(=O)O[C@H](c3ccccc3)[C@H](c3ccccc3)N1[C@@H]2c1ccccc1OCCO`: the z-score was -0.421 in [1]; 1.59 in test [2]; -1.42 in [3]; -3.2 in test [4]; -4.53 in test [5]; -0.728 in test [6]. In addition, the z-score in test [7] is 0.633 (inactive); in test [8] it was -1.1; in test [9] it was -0.0748; in test [10], -1.54 (inactive).
